Several values for one entry are separate records, joined by “and”; a condition that tells them apart may be missing. Identical values can stand only once. Results filed as inconclusive are left out. Some compounds were tested as several samples or in several runs, with calls that do not always agree. Activity calls are given as the source filed them. Unless noted, the call rests on the fitted dose curve; in most records, active means well fitted curve in the direction sought with a large enough effect in the repeat runs; inconclusive means weak or mixed curves; inactive means no such curve, though single readings can be large; an effect the other way counts as inactive or inconclusive.
Key:
[1] = qHTS assay to identify small molecule antagonists of the glucocorticoid receptor (GR) signaling pathway - cell viability counter screen (AID 720693); further: nearly all actives have a fitted effect of over 55% in size; further: potency means the concentration at half of the fitted maximal effect
[2] = qHTS assay for identifying genotoxic compounds that show differential cytotoxicity against isogenic chicken DT40 cell lines with known DNA damage response pathways - wild type cell line (AID 743012); further: nearly all actives have a fitted effect of over 60% in size; further: potency means the concentration at half of the fitted maximal effect
Procedure, shortened: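 Quantitative HTS on parental DT40 cells: 40 h compound treatment at 37 C/5% CO2, with viability then determined by CellTiter-Glo luminescence. Values serve as the DNA repair-proficient reference for differential cytotoxicity.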

[3] = qHTS assay for identifying genotoxic compounds that show differential cytotoxicity against isogenic chicken DT40 cell lines with known DNA damage response pathways - Rev3 mutant cell line (AID 743014); further: nearly all actives have a fitted effect of over 55% in size; further: potency means the concentration at half of the fitted maximal effect
[4] = qHTS assay for identifying genotoxic compounds that show differential cytotoxicity against isogenic chicken DT40 cell lines with known DNA damage response pathways - Rad54/Ku70 mutant cell line (AID 743015); further: nearly all actives have a fitted effect of over 60% in size; further: potency means the concentration at half of the fitted maximal effect
[5] = qHTS assay to identify small molecule antagonists of the androgen receptor (AR) signaling pathway - cell viability counter screen (AID 743033; further: nearly all actives have a fitted effect of over 45% in size; further: potency means the concentration at half of the fitted maximal effect)
[6] = molecular target: Androgen receptor (Homo sapiens) (UniProt P10275); assay: qHTS assay to identify small molecule agonists of the androgen receptor (AR) signaling pathway (AID 743036; active means well fitted activation curve with a large enough effect in the signal ratio in the repeat runs, with a control signal flat, not every such curve was filed as active; the % refers to the signal ratio)
Procedure, shortened: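 AR-UAS-bla HEK293 cells, plated 4 h before dosing, were treated with compound for 16 h at 37C. beta-Lactamase reporter read after 2 h with LiveBLAzer B/G FRET substrate at room temperature.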

[7] = molecular target: Androgen receptor (Homo sapiens) (UniProt P10275); assay: qHTS assay to identify small molecule agonists of the androgen receptor (AR) signaling pathway using the MDA cell line (AID 743040; further: nearly all actives have a fitted effect of over 20% in size); settings: MDA-kb2 AR-luc cells, MMTV luciferase, 16 h, stronger effect = higher value
Procedure, shortened: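 After a 5 h incubation at 37C and 0% CO2, MDA-kb2 reporter cells were dosed with compounds in DMSO and kept 16 h under the same conditions. Luciferase activity was then read as luminescence with ONE-Glo.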

[8] = qHTS assay to identify small molecule antagonists of the androgen receptor (AR) signaling pathway using the MDA cell line - cell viability counter screen (AID 743041; further: nearly all actives have a fitted effect of over 45% in size; further: potency means the concentration at half of the fitted maximal effect)
Procedure, shortened: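 R1881-driven MDA-kb2 AR-luc cells, 3,000/well, were dosed with library compounds for 16 h; cell health came from CellTiter-Fluor fluorescence in the reporter wells.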

[9] = molecular target: Androgen receptor (Homo sapiens) (UniProt P10275); assay: qHTS assay to identify small molecule antagonists of the androgen receptor (AR) signaling pathway using the MDA cell line (AID 743042; further: nearly all actives have a fitted effect of over 55% in size; further: potency means the concentration at half of the fitted maximal effect)
Procedure, shortened: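 Antagonist mode: compounds plus R1881 agonist added to MDA-kb2 AR-luc cells, incubated 16 h at 37C. Luciferase reporter luminescence quantified, with multiplexed CellTiter-Fluor readout for cell viability.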

[10] = qHTS assay to identify small molecule antagonists of the thyroid receptor (TR) signaling pathway - cell viability counter screen (AID 743064); further: nearly all actives have a fitted effect of over 50% in size; further: potency means the concentration at half of the fitted maximal effect
Procedure, shortened: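 GH3.TRE-Luc rat pituitary cells dosed after 4 hr plating, co-stimulated with T3 at 1 nM final, incubated 23.5 h at 37 C. Viability measured in the same wells by CellTiter-Fluor fluorescence after 30 min further at 37 C.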
On the % scale 0 is the no-effect control and ±100 the full control effect.

Sequence of Androgen receptor (Homo sapiens) (P10275 whole entry, looked up): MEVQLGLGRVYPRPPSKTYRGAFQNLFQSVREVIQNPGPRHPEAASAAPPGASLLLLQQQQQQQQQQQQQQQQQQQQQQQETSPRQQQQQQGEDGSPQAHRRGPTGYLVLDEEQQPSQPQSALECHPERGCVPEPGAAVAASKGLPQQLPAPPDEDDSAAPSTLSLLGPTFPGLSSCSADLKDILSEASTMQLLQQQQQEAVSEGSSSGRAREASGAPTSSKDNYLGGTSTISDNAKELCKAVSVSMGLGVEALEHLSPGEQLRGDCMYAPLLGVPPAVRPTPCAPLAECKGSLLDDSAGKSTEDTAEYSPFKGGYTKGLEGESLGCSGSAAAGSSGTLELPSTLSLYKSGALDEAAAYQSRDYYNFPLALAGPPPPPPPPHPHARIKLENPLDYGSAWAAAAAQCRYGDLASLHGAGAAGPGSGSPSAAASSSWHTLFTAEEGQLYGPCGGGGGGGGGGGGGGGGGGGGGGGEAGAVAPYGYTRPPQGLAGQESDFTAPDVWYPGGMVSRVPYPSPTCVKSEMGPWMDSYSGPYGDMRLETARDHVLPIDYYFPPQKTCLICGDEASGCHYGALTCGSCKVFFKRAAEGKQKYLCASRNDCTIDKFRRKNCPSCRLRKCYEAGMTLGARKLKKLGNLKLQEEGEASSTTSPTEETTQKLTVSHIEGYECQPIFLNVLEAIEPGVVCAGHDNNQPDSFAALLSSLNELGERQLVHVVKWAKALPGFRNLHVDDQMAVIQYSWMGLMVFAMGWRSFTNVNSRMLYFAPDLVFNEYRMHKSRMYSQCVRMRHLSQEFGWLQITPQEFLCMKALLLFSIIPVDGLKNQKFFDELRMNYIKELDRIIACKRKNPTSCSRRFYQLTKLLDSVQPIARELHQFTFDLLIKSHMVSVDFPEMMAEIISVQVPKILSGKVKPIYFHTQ

O=[N+]([O-])/N=C1\NCCN1Cc1ccc(Cl)nc1
inactive and 8.41 µM (active): Potency [3]
inactive and 5.31 µM (active): Potency [4]
inactive: Potency [1] | Potency [2] | Potency [5] | Potency [6] | activity change ([7]; at 70.3 µM (top of the series)) 0.161% and 4.01% and 0.695% | Potency [8] | Potency [9] | Potency [10]

N#Cc1c(Cl)c(Cl)c(Cl)c(C#N)c1Cl
active: Potency [1] 21.5 µM and 21.9 µM | Potency [2] 268 nM and 122 nM | Potency [3] 213 nM and 172 nM | Potency [4] 268 nM and 154 nM | Potency [5] 2.41 µM and 1.55 µM | Potency [8] 4.76 µM and 6.11 µM | Potency [10] 847 nM and 193 nM

CC(C)(C#N)N=NC(C)(C)C#N
inactive: Potency [1] | Potency [2] | Potency [3] | Potency [4] | Potency [5] | Potency [8] | Potency [10]

CCCCOCC1CO1 (configuration not stated)
inactive: Potency [1] | Potency [2] | Potency [3] | Potency [4] | Potency [5] | Potency [8] | Potency [10]

CCOC(=O)c1ccccc1N
inactive: Potency [1] | Potency [2] | Potency [3] | Potency [4] | Potency [5] | Potency [8] | Potency [10]

CC(C)=CC1C(C(=O)OCN2C(=O)C3=C(CCCC3)C2=O)C1(C)C (configuration not stated)
active: Potency [2] 43.3 µM | Potency [4] 27.3 µM
inactive: Potency [1] | Potency [3] | Potency [5] | Potency [6] | activity change ([7]; at 70.3 µM (top of the series)) 7.43% and -10.5% | Potency [8] | Potency [9]

Clc1cccc(Cl)c1
inactive: Potency [1] | Potency [2] | Potency [3] | Potency [4] | Potency [5] | Potency [10]

OCCOCCO
inactive: Potency [1] | Potency [2] | Potency [3] | Potency [4] | Potency [5] | Potency [8] | Potency [10]

CC(C)(c1ccc(OCC2CO2)cc1)c1ccc(OCC2CO2)cc1 (configuration not stated)
active: Potency [2] 24.3 µM | Potency [3] 2.47 µM and 3.06 µM | Potency [4] 55.2 µM and 27.3 µM
inactive: Potency [1] | Potency [5] | Potency [6] | activity change ([7]; at 70.3 µM (top of the series)) -0.897% | activity change ([7]; at 95 µM (top of the series)) -0.522% | Potency [8] | Potency [9]

C[N+](C)(C)CC(=O)O
inactive: Potency [1] | Potency [2] | Potency [3] | Potency [4] | Potency [5] | Potency [10]

CCOS(=O)(=O)OCC
inactive and 54.5 µM (active): Potency [3]
inactive: Potency [1] | Potency [2] | Potency [4] | Potency [5] | Potency [10]

ClCC(Cl)CCl
inactive: Potency [1] | Potency [2] | Potency [3] | Potency [4] | Potency [5] | Potency [8] | Potency [10]

Cc1ccc([N+](=O)[O-])cc1
inactive: Potency [1] | Potency [2] | Potency [3] | Potency [4] | Potency [5] | Potency [10]

N#Cc1cccnc1
inactive: Potency [1] | Potency [2] | Potency [3] | Potency [4] | Potency [5] | Potency [8] | Potency [10]

[CH3][Sn]([Cl])([Cl])[Cl]
inactive: Potency [1] | Potency [2] | Potency [3] | Potency [4] | Potency [5] | Potency [8] | Potency [10]

ClC(Cl)(Cl)c1ccccc1
inactive: Potency [1] | Potency [2] | Potency [3] | Potency [4] | Potency [5] | Potency [8] | Potency [10]

O=C1C(Cl)=C(Cl)C(=O)c2ccccc21
active: Potency [1] 21.9 µM and 19.5 µM | Potency [2] 2.18 µM and 486 nM | Potency [3] 972 nM and 969 nM | Potency [4] 2.18 µM and 545 nM | Potency [5] 4.91 µM and 7.76 µM | Potency [10] 30.7 µM and 5.45 µM

C[N+](C)(C)CC(=O)[O-]
inactive: Potency [1] | Potency [2] | Potency [3] | Potency [4] | Potency [5] | Potency [8] | Potency [10]

CCC[CH2][Sn]([Cl])([CH2]CCC)[CH2]CCC
active: Potency [1] 1.1 µM | Potency [2] 546 nM and 486 nM | Potency [3] 434 nM and 344 nM | Potency [4] 487 nM and 386 nM | Potency [5] 618 nM and 1.1 µM | Potency [8] 1.22 µM and 2.17 µM | Potency [10] 307 nM and 386 nM

Brc1ccc(Br)cc1
inactive: Potency [1] | Potency [2] | Potency [3] | Potency [4] | Potency [5] | Potency [8] | Potency [10]

CN(C)P(=O)(N(C)C)N(C)C
inactive: Potency [1] | Potency [2] | Potency [3] | Potency [4] | Potency [5] | Potency [10]

O=C1CCCO1
inactive: Potency [1] | Potency [2] | Potency [3] | Potency [4] | Potency [5] | Potency [6] | activity change ([7]; at 70.3 µM (top of the series)) -2.47% and -0.181% | Potency [8] | Potency [9] | Potency [10]

O=NN1CCOCC1
inactive: Potency [1] | Potency [2] | Potency [3] | Potency [4] | Potency [5] | Potency [8] | Potency [10]

CC(C)=CC1C(C(=O)OCc2cccc(Oc3ccccc3)c2)C1(C)C (configuration not stated)
inactive: Potency [1] | Potency [2] | Potency [3] | Potency [4] | Potency [5] | Potency [8] | Potency [10]

COc1ccc(C=O)cc1OC
inactive: Potency [1] | Potency [2] | Potency [3] | Potency [4] | Potency [5] | Potency [8] | Potency [10]

COC(=O)Nc1nc2ccccc2[nH]1
active: Potency [2] 9.69 µM and 8.63 µM | Potency [3] 6.11 µM and 6.86 µM | Potency [4] 6.86 µM and 7.7 µM | Potency [10] 12.2 µM
inactive: Potency [1] | Potency [5] | activity change ([7]; at 70.3 µM (top of the series)) 0.968% and 4.32% | Potency [9]

O=[N+]([O-])c1ccc(Cl)c([N+](=O)[O-])c1
inactive: activity change ([7]; at 70.3 µM (top of the series)) -11.5% | activity change ([7]; at 95 µM (top of the series)) -10.5%
active: Potency [1] 19.8 µM | Potency [2] 2.77 µM and 1.72 µM | Potency [3] 1.75 µM and 2.17 µM | Potency [4] 1.24 µM and 1.93 µM | Potency [5] 11.1 µM and 17.4 µM | Potency [8] 15.6 µM and 13.7 µM | Potency [9] 8.77 µM and 8.63 µM | Potency [10] 15.6 µM and 6.11 µM

COP(=O)(NC(C)=O)SC (configuration not stated)
inactive and 68.6 µM (active): Potency [2]
inactive and 30.6 µM (active): Potency [4]
inactive: Potency [1] | Potency [5] | Potency [10]
inactive and 27.3 µM (active): Potency [3]

ClC(Cl)=C(Cl)C(Cl)=C(Cl)Cl
inactive: Potency [1] | Potency [2] | Potency [3] | Potency [4] | Potency [5] | Potency [8] | Potency [10]

CC(C)Nc1ccc(Nc2ccccc2)cc1
active: Potency [2] 5.96 µM and 17.2 µM and 12.2 µM | Potency [3] 10.6 µM and 12.1 µM and 13.7 µM | Potency [4] 8.41 µM and 15.3 µM and 10.9 µM | Potency [5] 21.8 µM and 49 µM | Potency [8] 68.3 µM and 61.1 µM | Potency [10] 13.3 µM and 30.6 µM
inactive: Potency [1]

C[N+](C)(C)C
inactive: Potency [1] | Potency [2] | Potency [3] | Potency [4] | Potency [5] | Potency [8] | Potency [10]

CCCCOCCOC(C)=O
inactive: Potency [1] | Potency [2] | Potency [3] | Potency [4] | Potency [5] | Potency [8] | Potency [10]

CCCCSP(=O)(SCCCC)SCCCC
inactive: Potency [1] | Potency [3] | Potency [4] | Potency [5]
active: Potency [2] 61.1 µM

C=CC(Cl)CCl (configuration not stated)
inactive: Potency [1] | Potency [2] | Potency [3] | Potency [4] | Potency [5] | Potency [6] | activity change ([7]; at 95 µM (top of the series)) -0.5% and 0.488% | Potency [9] | Potency [10]

CCNc1nc(Cl)nc(NC(C)(C)C#N)n1
inactive: Potency [1] | Potency [2] | Potency [3] | Potency [4] | Potency [5] | Potency [10]

CC[n+]1c(-c2ccccc2)c2cc(N)ccc2c2ccc(N)cc21
active: Potency [1] 16.9 µM and 19 µM and 13.7 µM | Potency [2] 211 nM and 531 nM and 171 nM | Potency [3] 376 nM and 841 nM and 96.4 nM | Potency [4] 298 nM and 750 nM and 85.9 nM | Potency [5] 12 µM and 4.88 µM | Potency [8] 13.3 µM and 26.6 µM and 30.5 µM
inactive and 54.2 µM (active): Potency [10]

CC(C)CON=O
inactive: Potency [1] | Potency [2] | Potency [3] | Potency [4] | Potency [5] | Potency [8] | Potency [10]

CCOP(=S)(OCC)OP(=S)(OCC)OCC
inactive: Potency [1] | Potency [3] | Potency [4] | Potency [5] | Potency [6] | activity change ([7]; at 70.3 µM (top of the series)) -0.0098% | Potency [8] | Potency [9] | Potency [10]

[Cl-].[Cl-].[Cl-].[Fe+3]
inactive: Potency [1] | Potency [3] | Potency [4] | Potency [5] | Potency [8] | Potency [10]

CC(C)COC(=O)c1ccccc1C(=O)OCC(C)C
inactive: Potency [1] | Potency [5] | Potency [8] | Potency [10]
active: Potency [2] 27.3 µM | Potency [4] 48.6 µM
